Screens deposited in PubChem by National Center for Advancing Translational Sciences (NCATS).
LASV entry inh – Lassa virus entry inhibition; Lassa virus pseudotype entry inhibition, cell reporter; Potency, µM (series often up to 37.9 µM), hits mostly inhibitors; actives 1.2% (n = 300,000); calls by dose curve; tested in HEK293 cells; note: nearly all actives have a fitted effect of over 50% in size
Pf growth 96h – P. falciparum growth inhibition at 96 hours; P. falciparum luciferase reporter growth, 96 h; Potency, µM (highest dose often 28.7 µM), most hits filed as inhibitors; actives 6.9% (n = 320,000); AID 504834
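Cell-based qHTS: luciferase-tagged P. falciparum in erythrocytes (2% hematocrit, 0.05% parasitemia final) incubated with compounds for 96 hours, 37 C, 5% CO2; luciferase detection reagent then added and luminescence measured.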
Marburg entry inh – blocks Marburg virus binding to or entry into cells. AID 540276. actives 1.8% (n = 300,000). Potency, µM (highest dose often 37.8 µM), hits mostly inhibitors. Marburg virus pseudotyped entry inhibition, cell reporter; calls by dose curve; tested in HEK293 cells
Pf growth 48h – P. falciparum growth inhibition at 48 hours (one generation); actives 5.9% (n = 310,000); AID 504832; Potency, µM (doses to about 28.7 µM), hits mostly inhibitors; P. falciparum luciferase growth in erythrocytes, 48 h
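Here the parasites carry a stable luciferase gene and grow inside erythrocytes in Albumax-based RPMI medium with compound for one erythrocytic cycle. Activity is scored as loss of luminescent signal.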
HCV inh – HCV inhibition; actives 3.4% (n = 340,000); Huh7.5.1 HCVcc-Cre infection, luciferase reporter, 44 h; Potency, µM (highest dose often 41.8 µM), actives largely listed as inhibitors
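Whole-lifecycle infectious HCVcc-Cre system; cells 1,000/well, compound then virus (~0.5 moi) added 4 h after plating, 44 h culture. Luciferase read 15 sec following 15 min substrate incubation, room temp.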
HCMV inh – inhibitors of human cytomegalovirus; HFF cells, HCMV-luciferase reporter, 72 h; stronger effect = lower value; activity change, negative = inhibition, % at 57.5 µM; actives 4.5% (n = 410,000); AID 1259415; in the data active = activity change below about -60%; inconclusive = no clear call, values can overlap the other calls; inactive = above about -39%
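Inhibition of viral replication was scored as loss of reporter luminescence in HFFs infected with HCMV-luciferase (MOI 1 PFU/cell) for 72 h; compounds tested at 2 doses, normalized to buffer and Salinomycin controls.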
A number is an active result; n = inactive; u = inconclusive; x = no result shown. In the library only some 14% were active in any assay of this set; here they are far more common. Unless noted, calls come from the whole dose curve; as a rule, active = well fitted inhibition curve with a large enough effect; inconclusive = small, poorly fitted or top-dose-only effect, or another doubt; inactive = no such curve, though single readings can be large or run the other way.

SMILES	LASV entry inh	Pf growth 96h	Marburg entry inh	Pf growth 48h	HCV inh	HCMV inh
COc1cc(N2C(=O)C=CC2=O)ccc1N1C(=O)C=CC1=O	u	x	u	x	u	-75.9
CCC1CCCCN1C(=O)Cn1c(=O)n(CCCCCC(=O)NCc2ccc(F)cc2)c(=O)c2sccc21 (stereo unspecified)	n	x	n	x	x	n
CN(O)/C=c1/ccc2c(n1)C(=O)C=CC=2	u	12µM	n	8.3µM	n	n
CN(C)c1ccc(CNC(=O)c2ccc3c(c2)N(C)C(=O)C2CCCCN32)cc1 (stereo unspecified)	n	x	x	x	x	n
CCOc1ccc(-c2nc(N)ncc2-c2ccc(OC)cc2)c(O)c1	n	u	u	u	u	n
O=C(c1ccc2oc(CCCc3ccccc3)nc2c1)N1CCCC1	u	n	n	n	n	n
COC(=O)[C@@]12CCCN1[C@H](c1ccc(-c3ccccc3)c(OC)c1)[C@H]1C(=O)N(C)C(=O)[C@H]12	x	x	x	x	n	n
Cc1nn(CCC(=O)N2CCN(c3ccccc3F)CC2)c(C)c1S(=O)(=O)N1CCCC1	n	x	x	x	x	n
O=C(c1cc(F)c(F)cc1Cl)N1CCN(c2ncccn2)CC1	x	5.2µM	x	n	n	n
Cn1c(Cn2cnc3ccccc32)nnc1SCC(=O)CC(=O)Nc1ccccc1	n	n	n	n	n	n
O=C(N/N=C/c1ccc(OCc2ccc(F)cc2)cc1)c1ccccc1	x	n	x	1.17µM	n	n
CN(CCc1ccccc1)C(=O)CC1C(=O)NCCN1Cc1ccccn1 (stereo unspecified)	x	x	x	x	x	n
O=C(NCCc1ccc(F)cc1)C(=O)NCC1CCCN1S(=O)(=O)c1ccccc1 (stereo unspecified)	7.1µM	u	u	u	11µM	n
Cc1ccc(-c2nnc(Nc3ccc(Cl)c(Cl)c3)c3ccccc23)cc1S(=O)(=O)NCCO	u	x	x	x	x	-90.5
N=c1n(Cc2ccccc2)c2ccccc2n1CC(O)c1ccccc1 (stereo unspecified)	u	2.3µM	u	2.1µM	u	u
CC(C)c1ccc(NC(=O)C2CCCN(S(=O)(=O)c3cccc4cccnc34)C2)cc1 (stereo unspecified)	u	x	u	x	x	n
CC1CCc2c(sc(NC(=O)C3c4ccccc4Oc4ccccc43)c2C#N)C1 (stereo unspecified)	u	x	u	x	x	n
C=CCn1c2ccccc2c(=O)c2cc(C#CC3(O)CCCCC3)ccc21	x	u	x	n	10µM	n
Cc1ccc(N=C2SC(C(=O)Nc3ccc(OC(F)(F)F)cc3)C(N)=C2C(=O)Nc2c(C)cc(C)cc2C)cc1 (stereo unspecified)	u	12µM	u	u	u	u
O=C(NCCC1=CCCCC1)c1ccc2c(c1)N(Cc1ccccc1)C(=O)CS2	u	5.9µM	u	x	u	n
Cc1ccc2nc(SC(C(=O)Nc3ccc(F)cc3)c3ccccc3)[nH]c2c1 (stereo unspecified)	n	n	u	u	u	n
Cc1[nH]c2ccccc2c1/C=N/NC(N)=S	n	u	u	n	n	n
O=C(c1ccc(-n2cccc2)cc1)N1CCOCC1	n	x	n	n	n	n
Cc1ccc(N(C)C(=O)c2cnn(-c3ccccc3)c2C)c(C)c1	n	5.22µM	n	5.22µM	n	n
Cc1ccc(CNS(=O)(=O)c2ccc(Cl)s2)cc1	x	x	x	x	x	n
SMILES	LASV entry inh	Pf growth 96h	Marburg entry inh	Pf growth 48h	HCV inh	HCMV inh
CCOc1ccccc1CNC(=O)c1cnc2sc(N3CCCC3)nn2c1=O	n	x	x	x	x	n
CCCCN1C[C@H](Cc2ccccc2)[C@@H](CC(=O)NC)C1=O	x	x	x	x	x	n
COC(=O)[C@@]1(Cc2ccc(OC)cc2)[C@H]2c3cc(C(=O)N4CCCC4)n(CCN4CCOCC4)c3C[C@H]2CN1C(=O)c1ccccc1	x	x	x	x	x	n
CCCCn1c(N)c(N(CCOC)C(=O)CCCn2c(=O)oc3ccccc32)c(=O)[nH]c1=O	n	x	n	x	n	n
CCCCOc1ccccc1NC(=O)Cn1c(-c2nonc2N)nc2ccccc21	u	x	u	n	u	-78
COc1ccc(-c2csc(C(NC(C)=O)c3ccc(F)c(F)c3)n2)cn1 (stereo unspecified)	x	x	x	x	x	n
Cc1cc(C)nc(SCc2nc3ncccn3c2Br)n1	n	4.15µM	u	8.28µM	n	n
C=CCn1c(SCC(=O)c2cccs2)nc2sc(CC)cc2c1=O	u	n	u	x	3.2µM	u
CC1(C)C(=O)Nc2ccccc2N1C(=O)CSc1nc(-c2ccccc2)cs1	n	n	u	n	u	-63
